Experimental data taken from PubChem BioAssay (EPA / NIEHS).
Records with an inconclusive call do not appear. The source made the active and inactive calls. Rule for the calls, unless noted: active = hit-call score of the fitted dose curve at least 0.9, where 1 is the maximum; inactive = score below 0.9.

Columns and labels:
[1] = APR_HepG2_CellCycleArrest_1hr: Apredica 1-hour HepG2 Assay for Cell Cycle Arrest (AID 2282666); conditions: high-content imaging, actives raise or lower the signal
How it was run: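 HepG2 cells exposed for 1 h to 0.39–200 uM compound (0.5% DMSO). Fixed, Hoechst-stained nuclei imaged by ArrayScan; DNA content quantified by Cell Cycle analysis; bidirectional fit against DMSO.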

[2] = ACEA_ER_80hr: ACEA Biosciences xCELLigence Real-Time Cell Analysis on Estrogen Receptor Agonism for Proliferation (AID 2282667; active = hit-call score of the fitted dose curve at least 0.9, where 1 is the maximum); conditions: T47D proliferation, impedance (xCELLigence), 80 h
How it was run: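 Real-time impedance growth kinetics of human T-47D breast cells read 80 h after dosing, gain-of-signal fitted relative to DMSO. Compounds: 1:4 serial series, top final concentration 100 uM, n = 2.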

[3] = APR_HepG2_CellLoss_1hr: Apredica 1-hour HepG2 Assay for Cell Loss (AID 2282668); conditions: high-content imaging;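 note: curves fitted both ways against DMSO so gain or loss of cells counts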
How it was run: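 HepG2 cells were treated for 1 h with compound at 0.39–200 uM, in duplicate, in 0.5% DMSO. After formaldehyde fixation, Hoechst 33342-stained nuclei were imaged on an ArrayScan to count cells. Data were fitted bidirectionally versus DMSO.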

[4] = APR_HepG2_MicrotubuleCSK_1hr: Apredica 1-hour HepG2 Assay for Microtubule CSK Stabilty (AID 2282669); conditions: HepG2 microtubule cytoskeleton imaging, actives raise or lower the signal
How it was run: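 HepG2 cells exposed 1 h to 0.39–200 uM compound (0.5% DMSO, duplicates), then formaldehyde-fixed, permeabilized and immunostained for alpha-tubulin with Hoechst nuclei. Imaged by ArrayScan high-content analysis; bidirectional fit versus DMSO.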

[5] = APR_HepG2_NuclearSize_1hr: Apredica 1-hour HepG2 Assay for Nuclear Size (AID 2282670); conditions: high-content imaging, actives raise or lower the signal
How it was run: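 HepG2 cells dosed 1 hr with 0.39–200 uM compound (0.5% DMSO), formaldehyde-fixed, Hoechst 33342-stained and imaged at 20x; nuclear diameter from nuclear stain, fitted bidirectionally against DMSO.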

[6] = APR_HepG2_p53Act_1hr: Apredica 1-hour HepG2 Assay for p53 Activation (AID 2282671); conditions: high-content imaging, actives raise or lower the signal
How it was run: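 HepG2 cells treated 1 h with compound at 0.39–200 uM (10 concentrations, duplicate) in 0.5% DMSO. Formaldehyde-fixed, permeabilised cells immunostained for p53 with Hoechst 33342; high-content imaging, bidirectional fit versus DMSO.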

[7] = APR_HepG2_MitoticArrest_1hr: Apredica 1-hour HepG2 Assay for Mitotic Arrest (AID 2282672); conditions: high-content imaging, actives raise or lower the signal
How it was run: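 HepG2 cells exposed 1 hr to compounds at 0.39–200 uM (0.5% v/v DMSO final), then fixed in 3.7% formaldehyde and immunostained for phospho-histone H3 with Hoechst 33342. Mitotic arrest scored by automated fluorescence imaging, fitted bidirectionally versus DMSO.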

[8] = APR_HepG2_MitoMass_1hr: Apredica 1-hour HepG2 Assay for Mitochondrial Mass (AID 2282674); conditions: high-content imaging, actives raise or lower the signal
How it was run: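 HepG2 cells dosed 1 hr with 0.39-200 uM compound (0.5% DMSO), duplicate wells. Mitochondria stained with 250 nM MitoTracker Red CMXRos for 30 min before formaldehyde fixation, imaged at 20x by ArrayScan; bidirectional fit versus DMSO.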

[9] = APR_HepG2_MitoMembPot_1hr: Apredica 1-hour HepG2 Assay for Mitochondrial Membrane Potential (AID 2282675); conditions: imaging, actives raise or lower the signal
How it was run: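 HepG2 cells dosed 1 hour with 0.39–200 uM compound in duplicate, 0.5% DMSO final. MitoTracker Red CMXRos (250 nM, 30 min) loaded before formaldehyde fixation; fluorescence quantified by high-content imaging, bidirectional fitting versus DMSO.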

[10] = APR_HepG2_CellCycleArrest_24hr: Apredica 24-hour HepG2 Assay for Cell Cycle Arrest (AID 2282905); conditions: imaging, actives raise or lower the signal;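 note: cell cycle arrest scored as ratio of 2N to 4N nuclear DNA content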
How it was run: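 Compounds at 0.39–200 uM (0.5% DMSO) for 24 h, then fixed and Hoechst 33342 stained. Cell-cycle analysis of nuclear DNA content by high-content imaging, fitted bidirectionally versus DMSO.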

[11] = APR_HepG2_StressKinase_1hr: Apredica 1-hour HepG2 Assay for Stress Kinase (AID 2282906); conditions: HepG2 stress kinase (phospho-c-Jun) imaging, actives raise or lower the signal
How it was run: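 HepG2 cells dosed 0.39-200 uM (0.5% DMSO) for 1 h, then formaldehyde-fixed. Stress kinase read by phospho-c-Jun immunofluorescence using high-content imaging; bidirectional fit vs DMSO.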

[12] = APR_HepG2_NuclearSize_24hr: Apredica 24-hour HepG2 Assay for Nuclear Size (AID 2282907); conditions: high-content imaging, actives raise or lower the signal
How it was run: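 HepG2 cells exposed 24 h to compounds at 0.39–200 uM (0.5% DMSO), fixed, Hoechst 33342 stained and imaged at 20x; nuclear diameter measured by automated image analysis, fitted bidirectionally against DMSO controls.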

[13] = APR_HepG2_CellLoss_24hr: Apredica 24-hour HepG2 Assay for Cell Loss (AID 2282908); conditions: high-content imaging;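 for AC50: fit in both directions so a hit may be cell loss or gain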
How it was run: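 HepG2 cells exposed 24 hr to 0.39–200 uM compound in duplicate at 0.5% v/v final DMSO. Cells fixed in 3.7% formaldehyde and Hoechst 33342-stained. Cell number came from nuclear imaging at 20x. Bidirectional fit versus DMSO.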

[14] = APR_HepG2_MicrotubuleCSK_24hr: Apredica 24-hour HepG2 Assay for Microtubule CSK Stabilty (AID 2282909); conditions: HepG2 microtubule cytoskeleton imaging, actives raise or lower the signal
How it was run: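 HepG2 cells were treated 24 hr with compound at 0.39–200 uM in duplicate (0.5% DMSO final), then fixed and permeabilized. Alpha-tubulin immunofluorescence was imaged by high-content microscopy, with bidirectional fitting against DMSO and taxol as positive control.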

[15] = APR_HepG2_MitoticArrest_24hr: Apredica 24-hour HepG2 Assay for Mitotic Arrest (AID 2282910); conditions: high-content imaging, actives raise or lower the signal
How it was run: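 Compounds are dosed onto HepG2 cells across ten concentrations up to 200 uM for 24 hr. Cells are then fixed in 3.7% formaldehyde, permeabilised, and labelled for phospho-histone H3 and nuclei; images are scored by cell cycle analysis and fitted bidirectionally relative to DMSO.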

[16] = APR_HepG2_MitoMembPot_24hr: Apredica 24-hour HepG2 Assay for Mitochondrial Membrane Potential (AID 2282911); conditions: imaging, actives raise or lower the signal
How it was run: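 Mitochondrial membrane potential imaged via MitoTracker Red CMXRos (250 nM, 30 min pre-fixation) in fixed HepG2 cells with Hoechst nuclear identification. Ten concentrations 0.39–200 uM, 24 h treatment, 0.5% DMSO; CCCP as positive control.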

[17] = APR_HepG2_MitoMass_24hr: Apredica 24-hour HepG2 Assay for Mitochondrial Mass (AID 2282912); conditions: high-content imaging, actives raise or lower the signal
How it was run: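 HepG2 cells exposed 24 hr to 0.39–200 uM compound, 0.5% v/v DMSO, in duplicate. Stained before fixation with 250 nM MitoTracker Red CMXRos for 30 min, then imaged at 20x with Hoechst nuclei. Fitted in both directions against DMSO.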

[18] = APR_HepG2_p53Act_24hr: Apredica 24-hour HepG2 Assay for p53 Activation (AID 2282913); conditions: high-content imaging, actives raise or lower the signal;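 note: p53 protein immunofluorescence averaged per cell in HepG2 with Hoechst nuclei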
How it was run: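 Fluorescence imaging of formaldehyde-fixed HepG2 cells labelled for p53 and with Hoechst, 24 h after dosing (0.39–200 uM, duplicate wells, 0.5% v/v DMSO). Signal fitted in both directions relative to DMSO.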

[19] = APR_HepG2_CellCycleArrest_72hr: Apredica 72-hour HepG2 Assay for Cell Cycle Arrest (AID 2282914); conditions: high-content imaging, actives raise or lower the signal
How it was run: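 Read-out: nuclear DNA content from Hoechst 33342 high-content imaging (20x, six fields/well) after 3.7% formaldehyde fixation, fitted bidirectionally against DMSO. Treatment was 72 h in HepG2, ten concentrations 0.39–200 uM, duplicate, 0.5% DMSO.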

[20] = APR_HepG2_P-H2AX_1hr: Apredica 1-hour HepG2 Assay for H2AX Phosphorylation (AID 2282673); conditions: high-content imaging, actives raise or lower the signal
How it was run: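 HepG2 dosed 1 hr at 0.39-200 uM (0.5% DMSO final), duplicate. Fixed in 3.7% formaldehyde, Triton permeabilized, immunostained for phospho-histone H2A.x (1:200) with Hoechst 33342; ArrayScan 20x imaging, bidirectional fit vs DMSO.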

Measured: AC50

CS(=O)(=O)c1ccc(C(=O)C2C(=O)CCCC2=O)c([N+](=O)[O-])c1
inactive: [1] | [2] | [3] | [4] | [5] | [6] | [7] | [8] | [9] | [10] | [11] | [12] | [13] | [14] | [15] | [16] | [17] | [18] | [19]

CNC(=O)Oc1cccc2ccccc12
active: [13] 50.5 µM
inactive: [1] | [2] | [3] | [4] | [5] | [6] | [8] | [11] | [12] | [14] | [15] | [16] | [17] | [18] | [19]

Nc1c(Cl)c(F)nc(OCC(=O)O)c1Cl
inactive: [1] | [2] | [3] | [5] | [6] | [20] | [8] | [11] | [12] | [13] | [14] | [15] | [16] | [17] | [18] | [19]

COc1ccc(-c2ccccc2)cc1NNC(=O)OC(C)C
inactive: [1] | [2] | [3] | [5] | [6] | [7] | [20] | [8] | [11] | [12] | [13] | [14] | [15] | [16] | [17] | [18] | [19]

CSC(=O)c1c(C(F)F)nc(C(F)(F)F)c(C(=O)SC)c1CC(C)C
inactive: [1] | [2] | [3] | [4] | [5] | [6] | [7] | [8] | [10] | [11] | [12] | [13] | [14] | [15] | [16] | [17] | [18] | [19]

COP(=O)(OC)O/C(C)=C/C(=O)N(C)C
inactive: [2] | [3] | [4] | [5] | [6] | [20] | [8] | [11] | [12] | [13] | [14] | [15] | [16] | [17] | [18] | [19]

Cc1cnc(C2=NC(C)(C(C)C)C(=O)N2)c(C(=O)O)c1 (stereo not drawn)
inactive: [2] | [3] | [4] | [5] | [6] | [20] | [8] | [11] | [12] | [13] | [14] | [15] | [16] | [17] | [18] | [19]

CC1(C)CCC(=Cc2ccc(Cl)cc2)C1(O)Cn1cncn1 (stereo not drawn)
inactive: [2] | [3] | [5] | [6] | [7] | [8] | [11] | [12] | [13] | [14] | [15] | [16] | [17] | [18] | [19]
